The assay has as its system PIP5K1A. Particulars: concentration: 1 μM, replicates: in singlicate; n = 1.
With `Cc1cccc(-c2nc(-c3ccc(S(C)(=O)=O)cc3)sc2-c2ccncc2)c1`, the “%Inh” value was 22%.

With `Cc1ccc(NC(=O)c2ccnc(N3CCN(C)CC3)c2)cc1-c1ccc(C(=O)NCC2CC2)cc1` [GW775604], the “%Inh” value came to 0%. For `COc1ccc(COc2cc(-n3cnc4ccccc43)sc2C(N)=O)cc1` [GSK1024304] the value was 17%; for `Fc1ccc(-c2ncn(CCCN3CCOCC3)c2-c2ccccn2)cc1` [SB-211742], 22%.

Regarding `CCCCCc1nc2c(N)ncnc2n1CCCCC` [SKF-97255], the “%Inh” value worked out at 1%.

For the compound `N#Cc1c(N2CCOCC2)sc(-c2ccn[nH]2)c1-c1ccc(Cl)cc1`, the “%Inh” value stood at 0%. On to `O=C(Nc1cccc(-c2nn3ncccc3c2-c2ccnc(Nc3cccc(C(F)(F)F)c3)n2)c1)c1c(F)cccc1F` [GSK299495], for which the “%Inh” value stood at 18%. The figure for `CC(=O)Nc1ccc(COc2ccc(Nc3ccnc4cc(-c5ccccn5)ccc34)cc2)cc1.Cl` [GW440148] is 0%; for `c1ccc(-c2cc(-c3c[nH]nc3-c3ccccn3)ccn2)cc1` [GW576604] it is 19%. For `O=C(c1ccc(-c2cc(-c3c[nH]nc3-c3ccccn3)ccn2)cc1)N1CCOCC1` [GW812171] the value was 0%; for `Nc1nc(-c2ccc3c(N)n[nH]c3c2)cc(N2CCCC2)n1` [GSK2227430], 0%. Take `COc1ccc(Nc2nccc(N3CCC(NC(=O)Nc4cccc(C(C)=O)c4)C3)n2)cc1` (stereo not shown) [GSK1379731]: the “%Inh” value was 0%. For `O=C1Cc2cc(Nc3nc(NCc4cccc(S(=O)(=O)C(F)(F)F)c4)ncc3C(F)(F)F)ccc2N1`, the “%Inh” value was found to be 13%.
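Also: KINOMEscan kinase panel screen.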
